In PubChem BioAssay:
The source made the active and inactive calls. How the calls were made is not given here.

molecular target: Pantothenate synthetase (Mycobacterium tuberculosis (strain ATCC 25618 / H37Rv)) (UniProt P9WIL5); assay: Recombinant Mtb pantothenate synthetase (PanC) inhibitors, coupled enzyme, confirmatory (AID 375); conditions: coupled enzyme assay; at 10 µM, hits give high values;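 further: 0% = full reaction with vehicle and 100% = no enzyme background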
Sequence (P9WIL5 whole entry, looked up): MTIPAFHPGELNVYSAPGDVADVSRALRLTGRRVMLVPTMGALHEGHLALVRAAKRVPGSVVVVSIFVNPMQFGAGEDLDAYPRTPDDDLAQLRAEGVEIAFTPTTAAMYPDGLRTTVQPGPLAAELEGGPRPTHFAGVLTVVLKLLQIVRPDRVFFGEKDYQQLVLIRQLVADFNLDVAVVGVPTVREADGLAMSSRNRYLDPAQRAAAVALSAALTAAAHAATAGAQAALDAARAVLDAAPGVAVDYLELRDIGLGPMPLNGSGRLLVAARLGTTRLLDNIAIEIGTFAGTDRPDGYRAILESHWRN

| SMILES | inhibition |
| --- | --- |
| Cc1cc(=O)[nH]c(=S)n1-c1ccccc1 | 17% (inactive) |
| CCn1c(CSc2nnc(-c3cccnc3)n2-c2ccccc2C)nc2cc(C(=O)O)ccc21 | 0% (inactive) |
| FC(F)(F)COc1nc(N2CCCCC2)nc(N2CCNCC2)n1 | 4% (inactive) |
| Cc1ccc(NC(=O)C2CCCN2C(=O)Oc2ccccc2)cc1 (stereo not given) | 1% (inactive) |
| CCOC(=O)C1CCN(CC(=O)Nc2c(C(=O)OC)[nH]c3ccc(Cl)cc23)CC1 | 5% (inactive) |
| CCCCOC(=O)Nc1nccs1 | 9% (inactive) |
| COc1ccc(-n2c(SCC#N)nc3ccccc3c2=O)cc1 | 1% (inactive) |
| Cc1ncoc1C(=O)Nc1cccc(Cl)c1C | 1% (inactive) |
| COc1cc(C(=O)N2c3ccccc3CC2C)cc(OC)c1OC (stereo not given) | 0% (inactive) |
| O=C(c1ccc(CNS(=O)(=O)c2cccc(C(F)(F)F)c2)cc1)N1CCOCC1 | 0% (inactive) |
| CCOC(=O)N1CCC2(CC1)CC(=O)c1c(ccc3oc(C(=O)O)c(C)c13)O2 | 0% (inactive) |
| ON1C2CCCCC2N(O)C1c1c(F)c(F)c(F)c(F)c1F (stereo not given) | 7% (inactive) |
| O=C(NCCCN1CCCC1=O)c1cncc(Br)c1 | 0% (inactive) |
| COc1cc(NC(=O)Cc2cccs2)ccc1-n1cnnn1 | 10% (inactive) |
| CCC1(C)Cc2c(sc3nc(SCC(=O)O)[nH]c(=O)c23)CO1 (stereo not given) | 0% (inactive) |
| CCOC(=O)N1CCC(O)(c2cc(C)c(C)cc2C)CC1 | 3% (inactive) |
| CC1CCN(C(=O)C2CCN(S(=O)(=O)c3cnc[nH]3)CC2)CC1 | 5% (inactive) |
| Cc1nn(CC(O)Cn2c3c(c4ccccc42)CCN(C)C3=O)c(C)c1Br (stereo not given) | 7% (inactive) |
| O=C(CN1C(=O)CSC1=O)Nc1ccc(N2CCOCC2)cc1 | 7% (inactive) |
| COC(=O)CS(=O)(=O)c1nnc([C@H](Cc2ccccc2)NC(=O)OC(C)(C)C)o1 | 1% (inactive) |

| SMILES | inhibition |
| --- | --- |
| CCOc1ccccc1N1C(=O)c2ccc(C(=O)Nc3cccnc3)cc2C1=O | 4% (inactive) |
| CC1CC(=O)c2cnc(NCC3CCCO3)nc2C1 (stereo not given) | 3% (inactive) |
| O=C(Cn1nnc(-c2ccncc2)n1)Nc1ccc2c(c1)CCC2 | 0% (inactive) |
| O=S(=O)(NC1CCCC1)c1ccc(S(=O)(=O)N2CCc3ccccc32)cc1 | 0% (inactive) |
| Cc1cc(C(=O)NCCCN2CCN(C3CCCCC3)CC2)n(-c2ccccc2)n1 | 4% (inactive) |
| CSc1ccccc1NC(=O)c1cnc2n(c1=O)CCS2 | 7% (inactive) |
| O=C1C2ON(c3ccc(Cl)cc3)C(c3ccco3)C2C(=O)N1c1ccccc1 (stereo not given) | 0% (inactive) |
| CCN1C(=O)c2cccc3c(NC(=O)c4ccc5c(c4)OCCO5)ccc1c23 | 0% (inactive) |
| O=C(COc1ccccc1)N1CCN(c2ncnc3c2cnn3-c2ccccc2)CC1 | 0% (inactive) |
| Cc1onc(-c2ccccc2)c1C(=O)N1CCOCC1 | 9% (inactive) |
| COCC(=O)N(Cc1cc2cc(OC)ccc2[nH]c1=O)c1ccccc1 | 0% (inactive) |
| Cc1cc(N2C(=O)C(=O)/C(=C(/O)c3ccc(F)cc3)C2c2ccc(F)cc2)no1 (stereo not given) | 0% (inactive) |
| CSc1nnc(-c2nnc(SC)n2-c2ccccc2)n1-c1ccccc1 | 0% (inactive) |
| O=C(CSc1ncnc2nc[nH]c12)c1ccc(Cl)cc1 | 1% (inactive) |
| COC(=O)[C@H](C)NC(=O)NCc1ccc(F)cc1 | 1% (inactive) |
| Cc1ccc(S(=O)(=O)N(CC(=O)N2CCC(C(N)=O)CC2)Cc2ccc(F)cc2)cc1 | 0% (inactive) |
| Cc1cccc(OCC(=O)Nc2cc(C)ccc2O)c1 | 0% (inactive) |
| N#Cc1nc(COc2ccccc2)oc1NCCCn1ccnc1 | 0% (inactive) |
| COC(=O)c1ccccc1NC(=O)C1CC(=O)N(c2ccccc2)C1 (stereo not given) | 4% (inactive) |
| Cn1c2c(c(=O)n(C)c1=O)CN(CCCN1CCOCC1)CN2 | 0% (inactive) |
